Measured values published in ChEMBL document CHEMBL5606460, “ASAP - DENV-2 NS2B-NS3 protease fluorescence single point” (2024).
About 110 (5.5%) of roughly 2,000 compounds showed an effect of 50% or more. This excerpt belongs to a sample that is enriched for strong results. Non-standard residues stand in square brackets, D forms with d. Residues, ends and D or L forms follow the SMILES beside them. Phg = N[C@H](C(=O)O)c1ccccc1; 4Amb = NCc1ccc(C(=O)O)cc1; Nle = CCCC[C@H](N)C(=O)O

Molecular target: Genome polyprotein (dengue virus type 2) (UniProt P29990)
[1] = Thailand/16681/1984, Concentration 25.0 uM, Number of replicates 1.0

Structure (SMILES): COCc1cc(-c2ccccc2C(=O)Nc2cnn(C)c2)ccn1
- inhibition (Thailand/16681/1984, Concentration 49.5 uM, Number of replicates 2.0, Standard deviation 1.4111132401966338 %): -5.45%
- inhibition (Thailand/16681/1984, Concentration 99.01 uM, Number of replicates 2.0, Standard deviation 1.6255328031848963 %): -5.34%
- inhibition (Thailand/16681/1984, Concentration 198.0 uM, Number of replicates 2.0, Standard deviation 0.730186058256325 %): -4.12%

Structure (SMILES): O=Cc1ccc(N2CCC(C(=O)NCC(=O)Nc3ccc(F)c(F)c3)CC2)cc1
- inhibition [1]: 14.1%

Structure (SMILES): Cn1c(C(=O)Nc2cc(Cl)cc(C(=O)NC(C)(C)CO)c2)cccc1=O
- inhibition (Thailand/16681/1984, Concentration 49.5 uM, Number of replicates 2.0, Standard deviation 0.4081268580659683 %): -0.99%
- inhibition (Thailand/16681/1984, Concentration 99.01 uM, Number of replicates 2.0, Standard deviation 2.113430221710736 %): -1.01%
- inhibition (Thailand/16681/1984, Concentration 198.0 uM, Number of replicates 2.0, Standard deviation 2.072570516879941 %): 0.352%

Structure (SMILES): NCc1cn(C2CCN(c3nc(-c4ccccc4)cs3)CC2)nn1
- inhibition (Thailand/16681/1984, Concentration 49.5 uM, Number of replicates 2.0, Standard deviation 0.032513427640456005 %): -4.62%
- inhibition (Thailand/16681/1984, Concentration 99.01 uM, Number of replicates 2.0, Standard deviation 1.6651164489567518 %): -3.29%
- inhibition (Thailand/16681/1984, Concentration 198.0 uM, Number of replicates 2.0, Standard deviation 1.091599962537426 %): 0.094%

Structure (SMILES): CC1(C)C[C@]1(CNC(=O)C1CCN(c2ccc(C=O)cc2)CC1)c1ccccc1
- inhibition [1]: 12.2%

Structure (SMILES): O=Cc1ccc(N2CCC(C(=O)N3CCc4c(Br)cccc4C3)CC2)cc1
- inhibition [1]: 2.83%

Structure (SMILES): Cc1cc(CO)c2cccc(Cc3cccc(NC(=O)c4nc(N)n[nH]4)c3)c2n1
- inhibition (Thailand/16681/1984, Concentration 49.95 uM, Number of replicates 2.0, Standard deviation 2.1470069511188496 %): 1.75%
- inhibition (Thailand/16681/1984, Concentration 99.9 uM, Number of replicates 2.0, Standard deviation 2.660737289988502 %): 8.09%

Structure (SMILES): Cc1cc(CO)c2cccc(NC(=O)c3nc(N)n[nH]3)c2n1
- inhibition (Thailand/16681/1984, Concentration 49.95 uM, Number of replicates 2.0, Standard deviation 1.7045480288991801 %): 42.6%
- inhibition (Thailand/16681/1984, Concentration 99.9 uM, Number of replicates 2.0, Standard deviation 15.015963199334223 %): 67.3%

Structure (SMILES): Cc1cc(CO)c2cccc(Cc3ccccc3NC(=O)c3nc(N)n[nH]3)c2n1
- inhibition (Thailand/16681/1984, Concentration 49.95 uM, Number of replicates 2.0, Standard deviation 1.581349166072865 %): 0.804%
- inhibition (Thailand/16681/1984, Concentration 99.9 uM, Number of replicates 2.0, Standard deviation 1.2268610426733166 %): 4.88%

Structure (SMILES): O=C(NCCc1cncnc1)c1cn([C@H]2CCCNC2)nn1
- inhibition (Thailand/16681/1984, Concentration 49.5 uM, Number of replicates 2.0, Standard deviation 3.1505652659838077 %): -3.39%
- inhibition (Thailand/16681/1984, Concentration 99.01 uM, Number of replicates 2.0, Standard deviation 0.03260817375590849 %): -4.66%
- inhibition (Thailand/16681/1984, Concentration 198.0 uM, Number of replicates 2.0, Standard deviation 5.615654862136011 %): -0.277%

Structure (SMILES): Clc1ccc2[nH]cc(Cc3ccc(-c4nn[nH]n4)cc3)c2c1
- inhibition (Thailand/16681/1984, Concentration 99.5 uM, Number of replicates 2.0, Standard deviation 0.137702183454793 %): 89.8%
- inhibition (Thailand/16681/1984, Concentration 295.6 uM, Number of replicates 2.0, Standard deviation 0.013886206472581278 %): 98.9%

Structure (SMILES): O=C(O)[C@H](c1c[nH]c2ccccc12)N1CCC(c2cnc3ccc[nH]c2-3)CC1
- inhibition (Thailand/16681/1984, Concentration 49.5 uM, Number of replicates 2.0, Standard deviation 2.9336110336729484 %): -1.93%
- inhibition (Thailand/16681/1984, Concentration 99.01 uM, Number of replicates 2.0, Standard deviation 1.2688833051000123 %): -1.4%
- inhibition (Thailand/16681/1984, Concentration 198.0 uM, Number of replicates 2.0, Standard deviation 1.8509089452057481 %): 0.519%

Structure (SMILES): CC(=O)N[C@H](C(=O)Nc1cccc(C(N)=O)c1)c1ccc(OCc2ccccc2)cc1
- inhibition (Thailand/16681/1984, Concentration 49.5 uM, Number of replicates 2.0, Standard deviation 1.41100239398505 %): -2.21%
- inhibition (Thailand/16681/1984, Concentration 99.01 uM, Number of replicates 2.0, Standard deviation 6.402498423083348 %): 0.486%
- inhibition (Thailand/16681/1984, Concentration 198.0 uM, Number of replicates 2.0, Standard deviation 5.599350943845451 %): 0.73%

Structure (SMILES): CCCC[C@H](NC(C)=O)C(=O)N[C@@H](C(=O)NCc1ccc(C(N)=O)cc1)c1ccc(OCc2ccccc2)cc1
- inhibition (Thailand/16681/1984, Concentration 49.5 uM, Number of replicates 2.0, Standard deviation 1.1393107429607887 %): -2.14%
- inhibition (Thailand/16681/1984, Concentration 99.01 uM, Number of replicates 2.0, Standard deviation 1.3468928227151291 %): -2.15%
- inhibition (Thailand/16681/1984, Concentration 198.0 uM, Number of replicates 2.0, Standard deviation 1.6817028564994563 %): -0.786%

Structure (SMILES): CCCC[C@H](NC(C)=O)C(=O)N[C@H](C(=O)NCc1ccc(C(N)=O)cc1)c1ccccc1 (Ac-[Nle]-[Phg]-[4Amb]-NH2)
- inhibition (Thailand/16681/1984, Concentration 49.5 uM, Number of replicates 2.0, Standard deviation 0.4432432329236086 %): -1.46%
- inhibition (Thailand/16681/1984, Concentration 99.01 uM, Number of replicates 2.0, Standard deviation 0.9541533154251546 %): -0.354%
- inhibition (Thailand/16681/1984, Concentration 198.0 uM, Number of replicates 2.0, Standard deviation 1.9838414541082603 %): 1.79%

Structure (SMILES): CCCC[C@H](NC(C)=O)C(=O)N[C@H](C(=O)Nc1cccc(C(N)=O)c1)c1ccc(OCc2ccccc2)cc1
- inhibition (Thailand/16681/1984, Concentration 49.5 uM, Number of replicates 2.0, Standard deviation 1.3015902921422546 %): -0.513%
- inhibition (Thailand/16681/1984, Concentration 99.01 uM, Number of replicates 2.0, Standard deviation 0.5153915569037094 %): 3.33%
- inhibition (Thailand/16681/1984, Concentration 198.0 uM, Number of replicates 2.0, Standard deviation 0.5711740910196359 %): 8.87%

Structure (SMILES): CCCCCC(=O)N[C@@H](Cc1ccccc1)C(=O)NCc1cccc(CN)c1
- inhibition (Thailand/16681/1984, Concentration 49.5 uM, Number of replicates 2.0, Standard deviation 0.5911657110409295 %): -0.287%
- inhibition (Thailand/16681/1984, Concentration 99.01 uM, Number of replicates 2.0, Standard deviation 0.7592516208074989 %): -0.251%
- inhibition (Thailand/16681/1984, Concentration 198.0 uM, Number of replicates 2.0, Standard deviation 1.593950905190228 %): -0.639%

Structure (SMILES): CCCC[C@H](NC(C)=O)C(=O)N[C@H](C(=O)NCc1ccc(C(N)=O)cc1)c1ccc(OCc2ccccc2)cc1
- inhibition (Thailand/16681/1984, Concentration 49.5 uM, Number of replicates 2.0, Standard deviation 4.54767597440597 %): 18.2%
- inhibition (Thailand/16681/1984, Concentration 99.01 uM, Number of replicates 2.0, Standard deviation 0.08657569598756192 %): 99.9%
- inhibition (Thailand/16681/1984, Concentration 198.0 uM, Number of replicates 2.0, Standard deviation 0.08274539039489186 %): 99.7%

Structure (SMILES): CCCC[C@H](NC(C)=O)C(=O)N[C@H](C(=O)NCc1ccc(CN)cc1)c1ccccc1
- inhibition (Thailand/16681/1984, Concentration 49.5 uM, Number of replicates 2.0, Standard deviation 1.3580554366166637 %): 0.537%
- inhibition (Thailand/16681/1984, Concentration 99.01 uM, Number of replicates 2.0, Standard deviation 18.440494023113153 %): 14.1%
- inhibition (Thailand/16681/1984, Concentration 198.0 uM, Number of replicates 2.0, Standard deviation 14.8908767477505 %): 56%

Structure (SMILES): CCCC[C@H](NC(C)=O)C(=O)N[C@H](C(=O)NCc1ccc(CN)cc1)c1ccc(OCc2ccccc2)cc1
- inhibition (Thailand/16681/1984, Concentration 49.5 uM, Number of replicates 2.0, Standard deviation 1.556187076043376 %): -3.73%
- inhibition (Thailand/16681/1984, Concentration 99.01 uM, Number of replicates 2.0, Standard deviation 1.4164928639405643 %): 9.94%
- inhibition (Thailand/16681/1984, Concentration 198.0 uM, Number of replicates 2.0, Standard deviation 0.0753329398535839 %): 99.6%

Structure (SMILES): CCCC[C@H](NC(C)=O)C(=O)N[C@H](C(=O)Nc1ccc(C(N)=O)cc1)c1ccc(OCc2ccccc2)cc1
- inhibition (Thailand/16681/1984, Concentration 49.5 uM, Number of replicates 2.0, Standard deviation 2.073896751762033 %): -0.623%
- inhibition (Thailand/16681/1984, Concentration 99.01 uM, Number of replicates 2.0, Standard deviation 0.38726109133313447 %): 4.02%
- inhibition (Thailand/16681/1984, Concentration 198.0 uM, Number of replicates 2.0, Standard deviation 0.14852549415239058 %): 23%

Structure (SMILES): c1cnc(C2CCN(Cc3c[nH]c4ccccc34)CC2)nc1
- inhibition (Thailand/16681/1984, Concentration 49.5 uM, Number of replicates 2.0, Standard deviation 0.0814293971969877 %): -4.94%
- inhibition (Thailand/16681/1984, Concentration 99.01 uM, Number of replicates 2.0, Standard deviation 1.1974150626674833 %): -3.24%
- inhibition (Thailand/16681/1984, Concentration 198.0 uM, Number of replicates 2.0, Standard deviation 1.6263665310687148 %): -1.42%
